Here are results for 93 compounds from PubChem BioAssay AID504582 (Broad Institute, 2011).

Hit rate of the full screen: of about 340,000 compounds, about 2,300 (0.68%) were called active. No stated cut-off is given here; in the data, active means growth rescue above about 28% (passing the limit was not always enough); inconclusive means no clear call, values can overlap the other calls. What follows is part of a selection rich in actives, with near analogues and random picks from the rest.

A short description of this experiment: rescue of yeast from PfHsp40 toxicity, primary screen, S. cerevisiae, ATP luminescence (AID 504582).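 Further: yeast W303a lacking pdr1 and pdr3 grown in galactose medium; growth measured after three days at 30 °C.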 The following applies: S. cerevisiae expressing PfHsp40, growth rescue, at 12.5 µM, stronger effect = higher value.
On to `CCC(=O)Nc1sc(C(=O)Nc2ccccc2)c(C)c1C(=O)OC`, for which the growth rescue was 4.36% (inactive).

For `COc1ccc(S(=O)(=O)n2nc(C)c(S(=O)(=O)N3CCOCC3)c2C)cc1`, the growth rescue is 0.381% (inactive).

Turning to `CCCC1CCC(=NNC(=S)NCCc2ccccc2)CC1` (stereo not drawn), the growth rescue was 1.29% (inactive).

As to `O=C(CN(c1ccc2c(c1)OCCO2)S(=O)(=O)c1ccccc1)Nc1ccc2c(c1)OCO2`, the growth rescue was 0.974% (inactive).

For `O=C(COC(=O)c1ccc([N+](=O)[O-])o1)NC12CC3CC(CC(C3)C1)C2`, the growth rescue was 364% (active).

Take `CCCc1ccc(OCC(=O)NNC(=S)NC(=O)c2ccco2)cc1`: the growth rescue was 58% (active).

Take `Cn1nccc1NC(=O)Nc1ccc(OC(F)(F)F)cc1`: the growth rescue is -0.0415% (inactive).

For the compound `CC(Sc1nnc(-c2cccs2)n1C1CC1)C(=O)NCC1CCCO1` (stereo not drawn), the growth rescue was -0.606% (inactive).

As to `C[C@H](NC(=O)c1ccccc1Cl)C(=O)OCCOc1cccc(Cl)c1`, the growth rescue was 4.16% (inactive).

On to `COc1ccc(C2OC(=O)CC2C(=O)NC(C)C)cc1` (stereo not drawn), for which the growth rescue was -0.42% (inactive).

For `CCCC(C)C(=O)OCC(=O)Nc1c(Br)cc(C)cc1Br` (stereo not drawn), the growth rescue was 1.14% (inactive).

For `O=C(NN1C(=O)C2CCCCC2C1=O)c1ccco1` (stereo not drawn), the growth rescue is -1.05% (inactive).

In the case of `O=C(O)C1=C[C@H](c2cccs2)C[C@H](OCCCCO)O1`, the growth rescue is -1.21% (inactive).

Regarding `O=c1oc2ccccc2cc1-c1csc(Nc2ccc(O)cc2)n1`, the growth rescue is 77.4% (active).

Take `O=C(Cc1ccc(Br)cc1)NCCc1ccccc1`: the growth rescue was 1.3% (inactive).

In the case of `O=C(Nc1ccc2sc3ccccc3c(=O)c2c1)c1ccccc1Cl`, the growth rescue was -0.178% (inactive).

Consider `COc1ccc(N2CCN(C(=O)CCNC(=O)c3ccc(Br)cc3)CC2)cc1`, for which the growth rescue was 156% (active).

In the case of `COc1ccc(N)c(C)c1`, the growth rescue is -0.552% (inactive).

Take `OC(COc1ccc(F)cc1Cl)CN1CCc2ccccc2C1` (stereo not drawn): the growth rescue was 0.0845% (inactive).

With `O=C(CN1C(=O)NC2(CCCCC2)C1=O)NCCC1=CCCCC1`, the growth rescue was -1.2% (inactive).

In the case of `Cc1ccccc1CSCCNC(=O)c1ccc(Cl)c(S(=O)(=O)N2CCOCC2)c1`, the growth rescue is 1.98% (inactive).

For the compound `COc1cc(C#Cc2ccc3cc(CCCO)oc(=O)c3c2)cc(OC)c1`, the growth rescue is 45.9% (active).

On to `O=C(OCC(=O)c1cccs1)c1ccc([N+](=O)[O-])o1`, for which the growth rescue is -1.26% (inactive).

Turning to `C/C(=N/Nc1nc(-c2ccccc2)c(CC(=O)O)s1)c1ccccc1`, the growth rescue was -0.261% (inactive).

Take `CC(C)(C)NC(=O)c1ccc(Cn2cc(C(F)(F)F)ccc2=O)cc1`: the growth rescue was -0.625% (inactive).

Regarding `COCCCNC(=S)N1CCCC(c2nc3cc(C)c(C)cc3[nH]2)C1` (stereo not drawn), the growth rescue is -0.694% (inactive).

As to `O=C(NCCC1=CCCCC1)c1ccc(Cl)c([N+](=O)[O-])c1`, the growth rescue was 34.2% (active).

In the case of `COC(=O)c1cccc([N+](=O)[O-])c1CS(=O)(=O)c1ccc(C)cc1`, the growth rescue was -1.34% (inactive).

As for `CCOc1ccc(-c2ccc(SCC(=O)N3CCOCC3)nn2)cc1`, the growth rescue was -0.865% (inactive).

On to `CCOC(=O)C(C)Oc1cccc2c(=O)n(CC(=O)NCCc3ccc(OC)c(OC)c3)ccc12` (stereo not drawn), for which the growth rescue was 0.594% (inactive).

Regarding `CSCCC(NC(=O)COc1ccccc1)C(=O)OCCOc1ccc(F)cc1` (stereo not drawn), the growth rescue was -0.578% (inactive).

As for `O=S(=O)(c1cccc2nonc12)N1CCN(c2cccc(Cl)c2)CC1`, the growth rescue is 1.52% (inactive).

Regarding `O=c1c(/C=N/O)coc2ccc(Cl)cc12`, the growth rescue is 412% (active).

`CC(C)CN(CC(C)C)C(=O)CN1c2cccc3cccc(c23)S1(=O)=O`: the growth rescue is 29.2% (active).

`CCNC(=O)N1CCCC(C(=O)c2ccc(-c3ccccc3)cc2)C1` (stereo not drawn): the growth rescue was 173% (active).

With `Cc1nc2ccccn2c1C(=O)NN=C1CCN(C)CC1`, the growth rescue is -0.557% (inactive).

On to `CCOC(=O)N1CCN(C(=O)C(=O)Nc2sc3c(c2C#N)CC(C)(C)OC3)CC1`, for which the growth rescue is -1.13% (inactive).

For the compound `COc1cccc(C(O)c2nc3ccccc3n2C)c1` (stereo not drawn), the growth rescue was -0.645% (inactive).

Regarding `O=C(Nc1ccc2ccccc2c1[N+](=O)[O-])c1ccccc1`, the growth rescue was 0.461% (inactive).

Turning to `Brc1ccc(-c2n(-c3ccccn3)c3ccccc3[n+]2-c2ccccn2)cc1`, the growth rescue is 0.665% (inactive).

Take `CC(=O)Nc1ccc(S(=O)(=O)NCC(=O)OCC(=O)c2ccc[nH]2)cc1`: the growth rescue is -1.02% (inactive).

For `Cn1nccc1C(=O)N1CCCC(C(=O)c2ccc(Oc3ccccc3)cc2)C1` (stereo not drawn), the growth rescue was 1.09% (inactive).

Turning to `COC(=O)CN1C(=O)[C@H]2[C@@H](C3CC3)N3C(=O)CN(Cc4ccc(-c5ccccc5)cc4)C(=O)[C@@]3(Cc3ccccc3)[C@H]2C1=O`, the growth rescue was -1.17% (inactive).

With `COc1ccc2c(c1)CCc1c(C(=O)N3CCCC3)noc1-2`, the growth rescue was 0.772% (inactive).

For `COc1ccc(Oc2cn[nH]c2-c2ccc(OC)cc2O)cc1`, the growth rescue is 10.8% (inactive).

Consider `COc1cccc(NC(=O)C2CCCN2C(=O)OCc2ccccc2)c1` (stereo not drawn), for which the growth rescue is 0.607% (inactive).

For `COc1ccc(/C=C(\C#N)C(=O)NCCCn2ccnc2)cc1`, the growth rescue is -0.489% (inactive).

For `O=C1CN(C(=O)c2cc(F)cc(F)c2)c2ccccc2N1`, the growth rescue is -0.198% (inactive).

Regarding `COc1ccc(C(=O)NC(=S)NNC(=O)c2c(-c3ccccc3)noc2C)cc1`, the growth rescue is 42.1% (active).

With `CC(C)Cn1c(SCC(=O)Nc2ccc(Cl)cc2F)nc(O)cc1=O`, the growth rescue is 1.12% (inactive).

`O=S(=O)(c1cccc(Cn2nnc(-c3ccc(F)cc3)n2)c1)N1CCOCC1`: the growth rescue is 1.33% (inactive).

For the compound `COC(=O)Cn1cnc2scc(-c3ccc(C)c(C)c3)c2c1=O`, the growth rescue was 151% (active).

For `COc1ccc(CNC(=O)C2CCN(C(=O)c3ccco3)CC2)cc1`, the growth rescue was 0.344% (inactive).

As for `Clc1ccccc1-c1cc(COc2ccc3ccccc3c2)no1`, the growth rescue is -0.819% (inactive).

For the compound `COC(=O)C(C(=O)Nc1cccc(C)n1)C1CCCCCC1` (stereo not drawn), the growth rescue is -0.474% (inactive).

In the case of `O=C(Cn1c(NCCO)nc2ccccc21)c1ccc(Cl)cc1Cl`, the growth rescue is 0.311% (inactive).

Regarding `COc1ccc(NC(=O)COC(=O)c2ccncc2)c(OC)c1`, the growth rescue was -0.471% (inactive).

Take `O=C(CSc1ccccn1)N1CCN(S(=O)(=O)c2ccc(Cl)cc2)CC1`: the growth rescue is -0.63% (inactive).

`CC(C)CNC(=O)COC(=O)/C=C/c1ccccc1[N+](=O)[O-]`: the growth rescue is -0.287% (inactive).

In the case of `COC(=O)c1sc(N)c(C(=O)OC)c1COC(=O)CNS(=O)(=O)c1ccc(C)cc1`, the growth rescue was 0.164% (inactive).

On to `CC(C)c1ccc(Nc2nnc(SCC(=O)c3nnc(-c4ccccc4)o3)s2)cc1`, for which the growth rescue is 200% (active).

Turning to `CCOC(=O)c1sc(NC(=O)c2sc(C)nc2C)nc1C`, the growth rescue was -1.17% (inactive).

`Cc1cc(Nc2cccc(C)c2C)n2ncnc2n1`: the growth rescue is -0.558% (inactive).

With `CSc1nccc(NC(=O)c2ccc(C(C)(C)C)cc2)n1`, the growth rescue was 733% (active).

In the case of `CC(C)(C)CC(C)(C)NCC(O)COCCOc1ccc(Br)cc1` (stereo not drawn), the growth rescue was 0.077% (inactive).

Turning to `COc1ccc(CCNC(=O)COc2ccc3c(c2)OCO3)cc1`, the growth rescue is -0.845% (inactive).

Take `Cc1ccc2c(c1)N(CC(=O)N1CCOCC1)C(=O)CO2`: the growth rescue was -0.417% (inactive).

For `Cc1c(C(=O)N2CCCC2)c(S(=O)(=O)NCC(C)c2ccccc2)c(C)n1C` (stereo not drawn), the growth rescue was -0.332% (inactive).

Turning to `O=S(=O)(O)c1nc2ccccc2n1Cc1ccc(Cl)cc1Cl`, the growth rescue is 46.4% (active).

In the case of `COc1ccc(C(CNC(=O)c2ccc(S(=O)(=O)Nc3ccccc3F)cc2)N(C)C)cc1` (stereo not drawn), the growth rescue was 33.3% (active).

`CSCCC(NC(=O)COc1ccccc1)C(=O)N1CCN(c2cccc(C(F)(F)F)c2)CC1` (stereo not drawn): the growth rescue is 197% (active).

As for `Cc1ccc2[nH]c(=O)c(CN(CCCN(C)C)C(=O)Nc3cccc(Cl)c3)cc2c1`, the growth rescue was -0.771% (inactive).

For `CCn1c(SC)nc(O)c(C(c2ccc(OC)c(O)c2)c2c(O)nc(SC)n(CC)c2=O)c1=O`, the growth rescue was -0.176% (inactive).

`Cc1onc(-c2ccccc2)c1C(=O)N=C(N)c1ccc(Cl)cc1`: the growth rescue was -1% (inactive).

`COc1ccc(NCc2nnc(SCc3ccccc3)n2-c2ccc(OC)cc2)cc1`: the growth rescue is -1.36% (inactive).

For `Cc1cccc(OCC(O)CN2CCN(S(=O)(=O)c3ccc(C)cc3C)CC2)c1` (stereo not drawn), the growth rescue is 0.709% (inactive).

As to `CCc1ccc(NC(=O)c2ccc(Cn3cc([N+](=O)[O-])cn3)cc2)cc1`, the growth rescue was -0.255% (inactive).

As for `CCOC(=O)CSc1nnc(CNC(=O)c2cccs2)n1-c1ccccc1`, the growth rescue is -0.612% (inactive).

Take `COc1ccc(C2Nc3ccccc3C(=O)N2c2ccc(Cl)cc2)cc1Cn1cc([N+](=O)[O-])cn1` (stereo not drawn): the growth rescue is 0.089% (inactive).

On to `CCCC(NC(=O)c1ccco1)c1nc2ccccc2[nH]1` (stereo not drawn), for which the growth rescue was -0.136% (inactive).

In the case of `O=C(Nc1ccc2ccccc2c1)/C(=C\c1ccc2c(c1)OCO2)NC(=O)c1ccco1`, the growth rescue is 0.409% (inactive).

Take `CCCCNc1c(-c2cccc(Sc3ccc(OC)cc3)c2)nc2ccccn12`: the growth rescue was 310% (active).

In the case of `CC1=CC(C)(C)NC(=S)N1NC(=O)c1ccccc1Cl`, the growth rescue is 0.305% (inactive).

With `CC(C)(C)c1ccc(OC2=CS(=O)(=O)c3ccccc32)cc1`, the growth rescue is 6.99% (inactive).

On to `Cc1nc(C(=O)N2CCCC(C(=O)c3ccc(Cl)cc3)C2)cs1` (stereo not drawn), for which the growth rescue was -0.97% (inactive).

Consider `O=c1c2ccccc2ccc2ccc(P(=O)(O)O)cc12`, for which the growth rescue is -0.021% (inactive).

In the case of `C=CCNc1nc(Nc2ccc(Cl)cc2)nc(OC)n1`, the growth rescue was 0.232% (inactive).

`CC(=O)c1cccc(-c2ccc(CN3C(CC(C)C)C(=O)N(Cc4cn(CC5CCCCC5)nn4)CCS3(=O)=O)cc2)c1` (stereo not drawn): the growth rescue was 0.3% (inactive).

With `CC1(C(=O)O)CCC(C(=O)Nc2ccc(Cl)c(Cl)c2)C1(C)C` (stereo not drawn), the growth rescue is -0.486% (inactive).

On to `O=C(CSc1nc(C2CC2)nc2ccccc12)Nc1ccc2c(c1)OCCO2`, for which the growth rescue was 0.157% (inactive).

Regarding `COc1ccc(C(=O)Nc2ccccc2C(=O)N/N=C/c2ccc(O)c(OC)c2)cc1`, the growth rescue was 40.9% (active).

As to `O=C(Cn1nnc(-c2ccccc2)n1)N/N=C/c1ccc(-c2ccc(Cl)cc2)o1`, the growth rescue was -1.63% (inactive).

Take `C#CCOCCOCCOCCNc1nc(N2CCN(C(=O)[C@H](CCCN=C(N)N)n3cc(C(N)[C@@H](C)CC)nn3)CC2)nc(N2CCN(C(=O)[C@H](CO)n3cc([C@@H](N)C(C)C)nn3)CC2)n1` (stereo partly drawn): the growth rescue is -0.354% (inactive).
